Data on 31 compounds can be found in PubChem BioAssay (Tox21).

Records with an inconclusive call do not appear. A number with no mark means an inactive call. The source made the active and inactive calls. Calls come from the whole dose curve; as a rule, active = well fitted curve in the direction sought with a large enough effect in the repeat runs; inconclusive = weak or mixed curves; inactive = no such curve, though single readings can be large; an effect the other way counts as inactive or inconclusive.

The nature of test [1]: A CellTox Green Cytotoxicity Assay to monitor cytotoxicity in HEK293 cells - 40 hour (AID 1224871). Note: nearly all actives have a fitted effect of over 45% in size. Note: potency is the fitted concentration of half-maximal effect. In outline:
(§1)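 Seeding of HEK293 cells together with cytotoxicity dye preceded a 5 h incubation at 37 C/5% CO2. Test compounds in DMSO were then added and fluorescence monitored across 40 h.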

Test [2] is described as follows: qHTS RealTime-Glo MT Cell Viability Assay in HEK293 cells - 16 hour (AID 1224872). For activity change, negative = cytotoxicity: top concentration of the series differs between compounds. Note: nearly all actives have a fitted effect of over 50% in size. Note: potency is the fitted concentration of half-maximal effect. The procedure, abridged:
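Reads taken at 0, 8, 16, 24, 32 and 40 h from the same wells. HEK293 cells (600/well) carried RealTime-Glo reagents from seeding, with compound added after a 5 h settle at 37 C.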
(In qHTS, concentration-response curves come from the screen itself.)

A short description of test [3]: qHTS RealTime-Glo MT Cell Viability Assay in HepG2 cells - 8 hour (AID 1224873). Note: nearly all actives have a fitted effect of over 55% in size. In outline: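 HepG2 cells (600/well) mixed with RealTime-Glo MT reagent, settled 5 h at 37 C/5% CO2 before compound addition. Nonlytic NanoLuc luminescence from viable-cell prosubstrate reduction read repeatedly during 40 h treatment at 37 C.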
Test [4] can be described thus: qHTS RealTime-Glo MT Cell Viability Assay in HEK293 cells - 40 hour (AID 1224874). Note: nearly all actives have a fitted effect of over 50% in size. Note: potency is the fitted concentration of half-maximal effect. To be noted: RealTime-Glo luminescence; max response: stronger effect = lower value. In outline:
(§2)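 Tox21 screen in HEK293 using RealTime-Glo MT chemistry, with cells and reagent co-dispensed. Luminescence proportional to viable cell number was captured at intervals during 40 h compound exposure at 37 C.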

Test [5] in a line: A CellTox Green Cytotoxicity Assay to monitor cytotoxicity in HEK293 cells - 24 hour (AID 1224875). Note: series mostly up to about 77 µM; nearly all actives have a fitted effect of over 45% in size. The procedure, abridged:
as §1

Test [6] in a line: A CellTox Green Cytotoxicity Assay to monitor cytotoxicity in HepG2 cells - 16 hour (AID 1224876). Note: nearly all actives have a fitted effect of over 45% in size. In outline: (§3)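 Nonlytic assay: viable cells exclude the dye, so fluorescence scales with cell death. HepG2 at 600 cells/well, compounds added after 5 h, signal read across 40 h.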
Test [7] is described as follows: qHTS RealTime-Glo MT Cell Viability Assay in HepG2 cells - 32 hour (AID 1224877). Note: nearly all actives have a fitted effect of over 55% in size. In outline: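 HepG2 suspension premixed with RealTime-Glo reagents is plated at 600 cells per well and left 5 h at 37 C/5% CO2. Compounds in DMSO then go in, and bioluminescence reflecting viable cell number is recorded over 40 h.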
A short description of test [8]: A CellTox Green Cytotoxicity Assay to monitor cytotoxicity in HepG2 cells - 24 hour (AID 1224878). Note: nearly all actives have a fitted effect of over 45% in size. In outline: as §3
Test [9] can be described thus: qHTS RealTime-Glo MT Cell Viability Assay in HEK293 cells - 0 hour (AID 1224880). The procedure, abridged:
as §2

Test [10] in a line: A CellTox Green Cytotoxicity Assay to monitor cytotoxicity in HepG2 cells - 40 hour (AID 1224879). Note: nearly all actives have a fitted effect of over 40% in size. The procedure, abridged: as §3
% is set by controls: 0 for no effect and ±100 for the full control effect.

Turning to `C[N+]1(CC2COC(c3ccccc3)(c3ccccc3)O2)CCCCC1` (configuration not stated), the cytotoxicity increase in test [1] was -8.19% [at 15.8 µM]; in [6], -3.73% [at 15.8 µM]. For the same compound, the activity change, negative = cytotoxicity in test [2] was -1.95% [at 15.8 µM]; in [9], -4.13% [at 15.8 µM]. The viability change, negative = cytotoxic in [3] was 1.12% [at 15.8 µM]. For the same compound, the max response in [4] was -1.89%. In [5], the activity change was -7.42% [at 15.8 µM]. Moreover, the activity change, negative = cytotoxic in test [7] was -9% [at 15.8 µM]. Moreover, the cytotoxicity in test [8] is -0.651% [at 15.8 µM].
For `C[C@H]1[C@H](NC(=O)/C(=N/OC(C)(C)C(=O)O)c2csc(N)n2)C(=O)N1S(=O)(=O)O` (stereo in doubt), the Potency result in [1], in test [2], in test [7], in test [10] and in [9] was “inactive” each time. For the same compound, the outcome in test [3], in test [5], in test [6] and in test [8] was inactive. Also, the max response in test [4] is 5.51%.
In the case of `C[N+]1(C)CCCC(OC(=O)C(O)(c2ccccc2)c2ccccc2)C1` (configuration not stated), the Potency result in test [1], in test [2], in test [7], in test [10] and in test [9] was “inactive” each time. Moreover, the compound was classed as inactive in test [3], in test [5], in [6] and in test [8]. Also, in test [4], the max response was -4.47%.
As to `C=C(C)C(=O)OCC1CCCO1` (configuration not stated), the Potency result in test [1], in test [2], in test [7], in test [10] and in test [9] was “inactive” in each case. The result in test [3], in test [5], in [6] and in [8] was inactive. Besides, in test [4], the max response is 7.57%.
Take `CC(C#N)(CCC(=O)O)N=NC(C)(C#N)CCC(=O)O` (configuration not stated): the Potency result in test [1], in [2], in test [7], in test [10] and in [9] was “inactive” in each case. For the same compound, the outcome in [3], in test [5], in [6] and in [8] was inactive. Besides, the max response in test [4] is 3.09%.
For the compound `C=CC(C)(CCC=C(C)C)OC(=O)CC` (configuration not stated), the Potency result in test [1], in test [2], in test [7], in [10] and in test [9] was “inactive” throughout. Besides, the outcome in [3], in test [5], in test [6] and in test [8] was inactive. The max response in test [4] was -1.4%.
As for `CC1CCC(CO)CC1` (configuration not stated), the Potency entry in test [1], in test [2], in [7], in [10] and in test [9] was “inactive” each time. Moreover, the compound was classed as inactive in [3], in [5], in test [6] and in [8]. For the same compound, the max response in test [4] is 9.47%.
As to `COc1cc(C)nc(-n2nc(C)cc2OC)n1`, the Potency result in [1], in [2], in test [7], in test [10] and in [9] was “inactive” each time. Moreover, the result in test [3], in test [5], in test [6] and in test [8] was inactive. Also, the max response in test [4] is -0.0998%.
Regarding `CN1C(C)(C)CC(O)CC1(C)C`, the Potency entry in [1], in test [2], in test [7], in [10] and in [9] was “inactive” throughout. Besides, the call in test [3], in test [5], in test [6] and in test [8] was inactive. Besides, the max response in test [4] was 2.49%.
As for `Cc1ccccc1N=C(N)N=C(N)N`, the Potency result in test [1], in test [2], in test [7], in test [10] and in test [9] was “inactive” in each case. Further, the compound was classed as inactive in [3], in test [5], in test [6] and in test [8]. In addition, the max response in test [4] was -9.52%.
For `O=C(O)CCSCCC(=O)O`, the Potency entry in [1], in test [2], in test [7] and in [9] was “inactive” in each case. For the same compound, the compound was classed as inactive in [3], in test [5], in [6] and in test [8]. The max response in test [4] was 0.716%.
In the case of `O=[N+]([O-])c1ccc(/C=N\O)o1`, the Potency entry in [1], in [2], in test [7], in test [10] and in [9] was “inactive” throughout. Besides, the result in [3], in test [5], in test [6] and in test [8] was inactive. The max response in test [4] was 4.52%.
Consider `CCCc1ncc(C[n+]2ccccc2C)c(N)n1`, for which the Potency entry in test [1], in test [2], in [7] and in test [9] was “inactive” throughout. Also, the compound was called inactive in test [3], in [5], in test [6] and in test [8]. For the same compound, in test [4], the max response was 6.68%.
As for `CCCCCCCCCCCCCCCCCCO`, the Potency result in [1], in test [2], in test [7], in test [10] and in test [9] was “inactive” each time. Besides, the outcome in test [3], in test [5], in test [6] and in test [8] was inactive. Besides, the max response in test [4] is -1.19%.
As for `COc1c(N2CCNC(C)C2)c(F)cc2c(=O)c(C(=O)O)cn(C3CC3)c12` (configuration not stated), the Potency entry in test [1], in test [2], in test [7] and in [9] was “inactive” in each case. The call in [3], in test [5], in test [6] and in [8] was inactive. In [4], the max response was 14%.
With `NO`, the Potency result in [1], in test [2], in test [7], in test [10] and in test [9] was “inactive” each time. For the same compound, the call in [3], in test [5], in test [6] and in test [8] was inactive. In addition, the max response in test [4] is -12.7%.
With `COCCOC[C@H](CC1(C(=O)NC2CCC(C(=O)O)CC2)CCCC1)C(=O)Oc1ccc2c(c1)CCC2` (some centres not stated), the Potency entry in test [1], in test [2], in [7], in test [10] and in test [9] was “inactive” in each case. For the same compound, the result in test [3], in test [5], in test [6] and in test [8] was inactive. In addition, the max response in [4] is 5.36%.
As to `C=CN1CCCCCC1=O`, the Potency entry in test [1], in test [2], in [7] and in test [9] was “inactive” in each case. For the same compound, the result in [3], in test [5], in [6] and in [8] was inactive. Besides, the max response in [4] is 3.47%.
Turning to `Clc1cc(Cl)cc(Cl)c1`, the Potency entry in test [1], in test [2], in test [7], in test [10] and in test [9] was “inactive” in each case. The compound was called inactive in [3], in test [5], in test [6] and in test [8]. Besides, the max response in [4] is 12.7%.
With `CN(C)C(=O)Oc1cccc([N+](C)(C)C)c1`, the Potency result in test [1], in [2], in [7] and in test [9] was “inactive” in each case. Besides, the call in [3], in [5], in test [6] and in [8] was inactive. Also, the max response in test [4] is 6.55%.
`c1coc(CNc2ncnc3nc[nH]c23)c1`: the Potency entry in test [1], in test [2], in test [7], in test [10] and in test [9] was “inactive” throughout. In addition, the result in [3], in [5], in test [6] and in test [8] was inactive. In addition, in test [4], the max response was -15.6%.
Turning to `O=C(O)CC(C(=O)O)S(=O)(=O)O` (configuration not stated), the Potency entry in test [1], in [2], in test [7], in test [10] and in test [9] was “inactive” each time. The compound was called inactive in test [3], in test [5], in test [6] and in test [8]. Further, in test [4], the max response was 5.69%.
With `CCN(Cc1ccccc1)c1ccccc1`, the Potency in test [1] was 43.1 µM (active); in test [2], 19.3 µM (active); in test [4], 21.6 µM (active). The call in test [3], in test [5], in test [6] and in test [8] was inactive. The Potency result in [7], in [10] and in test [9] was “inactive” in each case.
Turning to `O=[N+]([O-])c1cncn1CCN1CCOCC1`, the Potency entry in test [1], in test [2], in [7], in test [10] and in test [9] was “inactive” in each case. Also, the compound was classed as inactive in test [3], in test [5], in [6] and in test [8]. Further, the max response in test [4] is -2.63%.
On to `Cc1ccc(C(=O)c2ccccc2)cc1`, for which the Potency result in test [1], in test [2], in test [7] and in test [9] was “inactive” each time. In addition, the call in [3], in [5], in [6] and in test [8] was inactive. In addition, in test [4], the max response is -1.28%.
For the compound `CCCCOC(=O)CCC(C)=O`, the Potency result in test [1], in test [2], in [7], in test [10] and in [9] was “inactive” throughout. Besides, the compound was classed as inactive in [3], in [5] and in test [6]. Also, the max response in test [4] was -4.42%.
Regarding `CC1=NS(=O)(=O)c2cc(Cl)ccc2N1`, the Potency result in [1], in [2], in [7], in test [10] and in test [9] was “inactive” each time. Further, the compound was classed as inactive in test [3], in [5] and in test [6]. For the same compound, in [4], the max response is 2.07%.
For `C[C@@H]1CCC[C@H](C)N1`, the Potency entry in test [1], in test [2], in [7], in test [10] and in test [9] was “inactive” in each case. Further, the compound was called inactive in test [3], in test [5] and in test [6]. The max response in test [4] is 0.353%.
Take `C=CCCC(=O)O`: the Potency entry in test [1], in test [2], in test [7], in [10] and in test [9] was “inactive” each time. Further, the compound was called inactive in test [3], in test [5] and in test [6]. Also, in test [4], the max response was 7.36%.
With `CC(=O)c1ccccc1[N+](=O)[O-]`, the Potency result in test [1], in test [2], in [7] and in [9] was “inactive” each time. The compound was called inactive in test [3], in test [5], in test [6] and in test [8]. Besides, the max response in [4] is 21.1%.
Consider `COCCOCC(OC)OC`, for which the Potency result in test [1], in test [2], in test [7], in test [10] and in [9] was “inactive” throughout. Besides, the call in test [3], in test [5] and in [6] was inactive. Also, the max response in test [4] is -1.01%.
